{
  "source": "PubChem BioAssay AID1508600",
  "about": "(Functional Genomics Laboratory (NCATS/FGL), 2020)",
  "note": "Among all 53,000 sequences or so, about 3,700 (7%) were called active. This is one part of a sample in which actives are shown more often than they occur. Unmarked numbers belong to inactive results.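 Rule for the calls: active = gene knockdowns whose robust z-score for IL-1 alpha signal is at least 2 or at most -2, so actives lie on both sides; inactive = the rest.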",
  "data": [
    {"test": "Components of the Cytosolic LPS Sensing Pathway: Gene Identification via Genome-wide siRNA Screen;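 note: robust z of the log signal after scaling to non-targeting control siRNA wells of the plate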", "details": "RAW264.7 macrophages, IL-1a HTRF, actives lie on both sides, screened at 100 nM (by protocol), cells primed 5 h with Pam3CSK4 first", "outline": "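Read-out: IL-1a HTRF on supernatant, divided by plate negative-control median ×100, log-transformed and converted to robust z-score. Cells were RAW264.7 given 100 nM siRNA, Pam3CSK4-primed 5 hours, then LipidA-transfected 24 hour.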", "values": [
      {"sequence": "GGCUUUUCGUUGUAAAUCATT against 9930111J21Rik2", "z-score": 0.735},
      {"sequence": "GGGAAUAUGUGAAACAGACTT against Syk", "z-score": -0.229},
      {"sequence": "GGUCCUACUUACUACUGCCTT against Fam83h", "z-score": 0.265},
      {"sequence": "GGAUUCUCACAAGUAAUUCTT against Ifi203", "z-score": 0.272},
      {"sequence": "GGGUCUACAAUCACCAGACTT against Wnt10a", "z-score": 1.15},
      {"sequence": "GGUUCAGAUGGGAAAAAGGTT against Khdrbs2", "z-score": "-2.41 (active)"},
      {"sequence": "GGGAGUUUGAUUCUGACUCTT against Ank3", "z-score": -0.264},
      {"sequence": "GGCCUACAUUUUAAUUCAGTT against Tmem132c", "z-score": -0.167},
      {"sequence": "CCAUAUUGGCAAUCUCUAGTT against Khdc1a", "z-score": "2.15 (active)"},
      {"sequence": "CCGAGUUUGGGAAUAACUUTT against Cacna1a", "z-score": 1.45},
      {"sequence": "GGUUCAUCUGUACAAAAUCTT against Zfp110", "z-score": 0.708},
      {"sequence": "GGUGAUCUGGACCAAGAUGTT against Lcp1", "z-score": -0.52},
      {"sequence": "GCCUCGAGAUAUUCUUUGUTT against Snrnp200", "z-score": "-2.07 (active)"},
      {"sequence": "GGUUACAAAAGAACCAGAUTT against Pik3c2g", "z-score": 1.66},
      {"sequence": "CCUAGGGCUUUAGCUCUGATT against Msc", "z-score": -0.75},
      {"sequence": "GCAAUACCUCAGAAAAAGUTT against Tmem165", "z-score": "-4.14 (active)"},
      {"sequence": "GGAGACAGAAUCAUAGUUATT against Sh3yl1", "z-score": 0.0505},
      {"sequence": "CGGACUCACAGAGCUAAGATT against Tnp2", "z-score": 1.56},
      {"sequence": "GCUCUGCUCUUCUGAAGCATT against Dohh", "z-score": "-2.42 (active)"},
      {"sequence": "GGUGCUGGACAAAUUGAGATT against Cgas", "z-score": -0.189},
      {"sequence": "CCUGUCUGUUUGAGGACGUTT against Adora2a", "z-score": -0.701},
      {"sequence": "GGCUGCCUUGCUGAUUUGATT against Boc", "z-score": 0.762},
      {"sequence": "GGACAAAAUCACCUCACUUTT against Olfr1135", "z-score": "-3.29 (active)"},
      {"sequence": "GGCGCAACGAAUAAAAAUATT against D630023F18Rik", "z-score": -0.581},
      {"sequence": "GCCCAUUAAUGCGUAUUUUTT against Mettl2", "z-score": 1.22},
      {"sequence": "GCUCGAGUACCUGUACCUATT against Elfn1", "z-score": "3.11 (active)"},
      {"sequence": "CGUGGUACACUGAAGACUUTT against Mmp1a", "z-score": "2.3 (active)"},
      {"sequence": "GCUCGUGGCAUGUCUCUAUTT against Doc2g", "z-score": 0.379},
      {"sequence": "GGAAGUAUUUGAUCAUGGATT against Smarca5", "z-score": -0.465},
      {"sequence": "GCUGCUCAGUUUCUUCCAATT against H4c9", "z-score": "2.08 (active)"},
      {"sequence": "GGAUGAGAGUAAGAUCUCGTT against Vipr2", "z-score": -0.296},
      {"sequence": "GGAAAAAACCACGAUUGAGTT against Pecam1", "z-score": -0.434},
      {"sequence": "GGUCAUUGUCAAAGUCAAGTT against Nutm1", "z-score": "2.4 (active)"},
      {"sequence": "CCGAUUGAUAAAGUCACAUTT against Zfat", "z-score": 0.241},
      {"sequence": "GGCUACAUUGUCUCAUUGUTT against Opn1mw", "z-score": -0.59},
      {"sequence": "GCUAGAGUCCAUAAACAAUTT against Olfr1148", "z-score": -0.0654},
      {"sequence": "GGCAGCAAGUUUUUUAAUCTT against Cap1", "z-score": 0.464},
      {"sequence": "CGAGAAUAUUCGCCCAACCTT against Erbb3", "z-score": 0.682},
      {"sequence": "GCCUAUCUACGACCUCAUCTT against Kel", "z-score": -0.768},
      {"sequence": "CCAAAUCUCUCAAUUUAGGTT against Taf9b", "z-score": 0.265},
      {"sequence": "GGUCCAUGAUUGAAACACGTT against Srpr", "z-score": 0.798},
      {"sequence": "GGGUAAGUAUUGAACUCAUTT against Slc10a1", "z-score": 1.06},
      {"sequence": "CCAUGCCCACUGGAUAGAUTT against Nat14", "z-score": -1.21},
      {"sequence": "GGUGAUCCUUAUGCUGUUATT against Ehmt2", "z-score": 0.305},
      {"sequence": "GCCUUUCUCGUUCCUAUAGTT against Plgrkt", "z-score": "-2.42 (active)"},
      {"sequence": "CCAUGGCCUAGAGCUGGAUTT against Unc5cl", "z-score": 0.315},
      {"sequence": "CCGUGCACAACAUUGCCUATT against Qtrt1", "z-score": -0.552},
      {"sequence": "GCUGUCUAGUACAUCUGACTT against Cry2", "z-score": -0.32},
      {"sequence": "GCAUGUCGUCUGAGAAAGUTT against Pgr", "z-score": -0.748},
      {"sequence": "CGCAGUGGACUCAUCUUGATT against Sestd1", "z-score": -0.65},
      {"sequence": "GGCCAUCUAAAAAUAGUAATT against Ccdc171", "z-score": 0.707},
      {"sequence": "GGCCCAAGCUCAACACAAUTT against Aida", "z-score": "2.31 (active)"},
      {"sequence": "GGAAAUCCUGAAGUUUCCUTT against Grk5", "z-score": "4.41 (active)"},
      {"sequence": "GGCAGGCAAUUCAAACAAUTT against Orm1", "z-score": -1.24},
      {"sequence": "GGAAUAUCGGACUUUUUCATT against Mis18bp1", "z-score": 0.635},
      {"sequence": "GGAAAAAGGAGGGUUUAGCTT against Tm4sf5", "z-score": 0.418},
      {"sequence": "GGAGAUCAGCAGUUCAUUUTT against Csprs", "z-score": -1.66},
      {"sequence": "GCAAGAAAACCUUAGCUCATT against Trpm2", "z-score": -0.518},
      {"sequence": "GGCACCGCUAUUCAGAAUUTT against Fgf23", "z-score": 0.755},
      {"sequence": "GCGGCAUGGACUUAGUAAATT against Fbxo5", "z-score": "3.11 (active)"},
      {"sequence": "CCAAAGUCUGUUAAUGGGUTT against 4921517D22Rik", "z-score": 0.401},
      {"sequence": "CCAUAUGGUAACCAAACCGTT against Ldb1", "z-score": -0.896},
      {"sequence": "GGUGAUGUCCUAUUUCAAATT against Erp27", "z-score": 0.302},
      {"sequence": "GGCUCUUUGUUCAGUUUUUTT against Fxyd3", "z-score": "2.52 (active)"},
      {"sequence": "GGCUAUGUCUGUUUCCUUUTT against Defa-rs10", "z-score": 0.963},
      {"sequence": "GCCUGAGAAGAUAGACUGATT against Pigs", "z-score": 0.114},
      {"sequence": "GGAGCAAGAUGAAGAAGAGTT against Ticam2", "z-score": "-2.26 (active)"},
      {"sequence": "GGCACUGGCAGGAAAUUACTT against Alg6", "z-score": -1.52},
      {"sequence": "GGAAUAAUAGAGGAAUGAGTT against Bclaf1", "z-score": -1.61}
    ]}
  ]
}
